# From PubChem BioAssay (EPA / NIEHS)
# Records with an inconclusive call do not appear. Active and inactive are the calls of the source. Rule for the calls: active = hit-call score of the fitted dose curve at least 0.9, where 1 is the maximum; inconclusive = response in the unintended direction; inactive = score below 0.9.
# Experiment: Tanguay_ZF_120hpf_JAW_legacy: (Legacy) Oregon State University Tanguay Lab 120 Hour Post-fertilization zebrafish Assay for Jaw Malformation (AID 2283638);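 for AC50: active means more embryos with jaw malformation than DMSO controls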
# Protocol: Tanguay_ZF_120hpf_legacy is a whole embryo, multiplexed endpoint assay using zebrafish larvae exposed for 120 hours post fertilization on a 96-well plate.Tanguay_ZF_120hpf_JAW_legacy is one of one assay component(s) measured or calculated from the Tanguay_ZF_120hpf_legacy assay. It is designed to make measurements of zebrafish development as detected with brightfield microscopy of developing zebrafish embryos.Data from the assay component Tanguay_ZF_120hpf_JAW_legacy was analyzed into 1 assay endpoints. This assay endpoint, Tanguay_ZF_120hpf_JAW_legacy, was analyzed in the positive analysis fitting direction relative to DMSO as the negative control and baseline of activity. Using a type of morphology reporter, gain-of-signal activity can be used to understand changes in developmentals as they relate to the whole embryo. To generalize the intended target to other relatable targets, this assay endpoint is annotated to the zebrafish development intended target family, where the subfamily is embryonic jaw development.
# Zebrafish husbandry: Tropical 5D wild-type adult zebrafish were housed in at an approximate density of 1000 per 100 gallon tank at the Sinnhuber Aquatic Research Laboratory, Oregon State University, Corvallis, OR. Each tank was kept at standard laboratory conditions of 28C on a 14-h light/10-h dark photoperiod in fish water consisting of reverse osmosis water supplemented with a commercially available salt (Instant Ocean). Spawning funnels were placed into the tanks the night prior, and embryos were collected and staged. To increase bioavailability, the chorion was enzymatically removed using pronase (63.6mg/ml, >/= 3.5U/mg, Sigma-Aldrich: P5147) at 4 hours post fertilization (hpf) using a custom automated dechorionator.Chemical exposures: Six hpf dechorionated embryos were placed 1 embryo per well in a 96-well plate prefilled with 90 ul of EM using automated embryo placement systems (AEPS). Ten microliters of each row of dilution plate 2 was added to 2 exposure plates. The final DMSO concentration used was 0.64% (vol/vol). Thirty-two embryos were also exposed to 5uM trimethyltin chloride (positive control). Plates were sealed to prevent evaporation and foil covered to reduce light exposure and kept in a 28C incubator. Embryos were statically exposed until 120 hpf. At 24 hpf, embryos were assessed for photomotor response using a custom photomotor response analysis tool (PRAT) and for developmental toxicity endpoints (MO24: mortality at 24 hpf, DP: developmental progression, SM: spontaneous movement, and NC: notochord distortion). At 120 hpf, locomotor activity was measured using Viewpoint Zebralab and assessed for 18 endpoints. Zebrafish acquisition and analysis program (ZAAP), a custom program designed to inventory, acquire, and manage zebrafish data, was used to collect developmental endpoints as either present or absent (i.e., binary responses were recorded). If mortality occurred for an embryo (at either 24 or 120 hpf), the non-mortality endpoints were not measured.
SMILES,outcome,AC50
CCCCCCCC=O,inactive,–
Cc1ccc(N(C)C)cc1,inactive,–
COCCOC[C@H](CC1(C(=O)NC2CCC(C(=O)O)CC2)CCCC1)C(=O)Oc1ccc2c(c1)CCC2 (stereo not given in full),inactive,–
CCCCC(CC)COC(=O)CC(C(=O)OCC(CC)CCCC)S(=O)(=O)O (stereo not given),inactive,–
Cc1ccc2ncccc2c1,inactive,–
CCCCCC(=O)O,inactive,–
C1CCC(SSC2CCCCC2)CC1,inactive,–
O=c1[nH]cc(F)c(=O)[nH]1,inactive,–
O=c1c(O)c(-c2ccc(O)c(O)c2)oc2cc(O)cc(O)c12,inactive,–
CCCc1cc(=O)[nH]c(=S)[nH]1,inactive,–
COC(=O)c1ccc(O)cc1,inactive,–
O=C(N[C@@H](Cc1ccccc1)[C@@H](O)C(=O)N1C[C@@H](O)[C@@H](O)C1)c1cc2cc(Cl)ccc2[nH]1,inactive,–
CCCCc1ccc2c(n1)[C@@H](c1ccc(OC)cc1C[C@H](C)C(=O)O)[C@H](C(=O)O)[C@H]2c1ccc2c(c1)OCO2,inactive,–
CCOC(=O)CCC(=O)OCC,inactive,–
CC(=O)Oc1ccccc1C(=O)O,inactive,–
Nc1nc(N)c2nc(CNc3ccc(C(=O)N[C@@H](CCC(=O)O)C(=O)O)cc3)cnc2n1,inactive,–
Cc1cccc([N+](=O)[O-])c1C,inactive,–
O=C(O)CCCCC(=O)O,inactive,–
CC1(C)CC(N=C=O)CC(C)(CN=C=O)C1 (stereo not given),inactive,–
CCCCCCCCCCCCCO,inactive,–

SMILES,outcome,AC50
CN1CCCC1=O,inactive,–
Nc1ccccc1N,–,49.4 µM (active)
NS(=O)(=O)c1cc2c(cc1Cl)NCNS2(=O)=O,inactive,–
C=CCOC(=O)c1ccccc1C(=O)OCC=C,inactive,–
CCCCCCOCCO,inactive,–
Nc1ccc2c(c1)C(=O)c1ccccc1C2=O,inactive,–
Cc1cc(NC(=O)C(=O)O)cc(C)c1Oc1ccc(O)c2c1CCC2,–,0.0689 µM (active)
Cc1ccc(Cl)cc1,inactive,–
FC(F)(F)C(F)(F)C(F)(F)C(F)(F)C(F)(F)C(F)(F)CCI,inactive,–
CC(C)(C)c1cc(O)c(C(C)(C)C)cc1O,–,47.5 µM (active)
Cc1nc(C)nc(N2C[C@@H](C)N(c3ccnc([C@@H](C)O)n3)[C@@H](C)C2)n1,inactive,–
CCCCOC(=O)CCCCCCCCC(=O)OCCCC,inactive,–
O=[N+]([O-])C(CO)(CO)CO,inactive,–
CC(=O)OCCOCCOCCOC(C)=O,inactive,–
CN[C@H]1CC[C@@H](c2ccc(Cl)c(Cl)c2)c2ccc(S(N)(=O)=O)cc21,inactive,–
NCCO,inactive,–
Cc1cccc(C)c1O,inactive,–
CC(=O)OC/C=C(\C)CCC=C(C)C,inactive,–
c1cc(-c2ccncc2)ccn1,inactive,–
CNC(=O)[C@H]1O[C@@H](n2cnc3c(NCc4cc(Cl)ccc4OCc4cc(C)no4)ncnc32)[C@H](O)[C@@H]1N,inactive,–
